Measured values from PubChem BioAssay (Tox21).
Records with an inconclusive call do not appear. Active and inactive are the calls of the source. Unless noted, calls come from the whole dose curve; as a rule, active = well fitted curve in the direction sought with a large enough effect in the repeat runs; inconclusive = weak or mixed curves; inactive = no such curve, though single readings can be large; an effect the other way counts as inactive or inconclusive.

How the values were obtained:
[1] = qHTS assay to identify aromatase inhibitors - cell viability counter screen (AID 743084);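 note: cells stimulated with testosterone during compound exposure; nearly all actives have a fitted effect of over 55% in size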
[2] = molecular target: Aryl hydrocarbon receptor (Homo sapiens) (UniProt P35869); assay: qHTS assay to identify small molecule that activate the aryl hydrocarbon receptor (AhR) signaling pathway (AID 743085);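 note: HG2L7.5c1 human HepG2 liver cells with stably integrated DRE-driven firefly reporter; series mostly up to about 70 µM; nearly all actives have a fitted effect of over 15% in size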
Chain of Aryl hydrocarbon receptor (Homo sapiens) (P35869 whole entry, looked up): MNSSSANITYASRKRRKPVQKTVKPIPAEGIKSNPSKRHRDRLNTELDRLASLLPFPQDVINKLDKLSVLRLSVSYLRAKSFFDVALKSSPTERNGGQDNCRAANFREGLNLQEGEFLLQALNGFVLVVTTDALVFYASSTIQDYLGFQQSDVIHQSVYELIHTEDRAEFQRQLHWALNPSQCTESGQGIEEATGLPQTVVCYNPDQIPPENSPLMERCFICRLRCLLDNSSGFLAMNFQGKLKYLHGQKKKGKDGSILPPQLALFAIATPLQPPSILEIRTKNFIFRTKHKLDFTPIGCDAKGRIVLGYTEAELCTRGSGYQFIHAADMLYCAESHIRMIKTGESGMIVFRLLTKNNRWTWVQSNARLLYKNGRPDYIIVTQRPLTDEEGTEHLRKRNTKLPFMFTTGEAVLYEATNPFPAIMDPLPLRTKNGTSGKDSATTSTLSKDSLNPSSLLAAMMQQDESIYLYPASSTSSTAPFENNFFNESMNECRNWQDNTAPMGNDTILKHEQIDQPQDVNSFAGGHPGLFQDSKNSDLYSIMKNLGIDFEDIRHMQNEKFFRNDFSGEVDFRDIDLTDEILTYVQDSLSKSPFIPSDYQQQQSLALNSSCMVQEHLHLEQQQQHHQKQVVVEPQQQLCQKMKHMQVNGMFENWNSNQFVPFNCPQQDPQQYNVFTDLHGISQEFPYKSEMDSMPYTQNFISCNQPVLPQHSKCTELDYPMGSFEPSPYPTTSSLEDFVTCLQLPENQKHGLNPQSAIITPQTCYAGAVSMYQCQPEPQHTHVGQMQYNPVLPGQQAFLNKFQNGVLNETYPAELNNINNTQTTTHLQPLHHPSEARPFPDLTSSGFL
Summary of the method: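 Cell line HG2L7.5c1 (human hepatoma, 20× DRE-luc). Plated, 5 h 37C, compound/DMSO added, 24 h 37C. CellTiter-Fluor 30 min 37C → fluorescence; then ONE-Glo 30 min RT → luminescence.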

[3] = qHTS assay to identify small molecule that activate the aryl hydrocarbon receptor (AhR) signaling pathway - cell viability counter screen (AID 743086);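 note: HepG2 liver cells carrying the AhR DRE luciferase reporter; series mostly up to about 70 µM; nearly all actives have a fitted effect of over 45% in size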
Summary of the method: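 HepG2-AhR-luc (HG2L7.5c1) cells, 4000/well, were preincubated 5 h at 37C, exposed to compound in qHTS format for 24 hr at 37C, then given CellTiter-Fluor for 30 min; viability was read as fluorescence in the reporter wells.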

[4] = qHTS assay to identify small molecule antagonists of the peroxisome proliferator-activated receptor gamma (PPARg) signaling pathway - cell viability counter screen (AID 743194); note: nearly all actives have a fitted effect of over 55% in size
Summary of the method: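 PPARg-UAS-bla HEK293H cells were plated, rested 5 h at 37 C, then treated with compounds plus rosiglitazone (50 nM final) for 17 h at 37 C; viability was then read by CellTiter-Glo luminescence after 30 min at room temperature.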

[5] = qHTS assay for small molecule agonists of the antioxidant response element (ARE) signaling pathway (AID 743202; active = well fitted activation curve with a large enough effect in the signal ratio in the repeat runs, not every such curve was filed as active; the % refers to the signal ratio)
Summary of the method: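 Following a 16 h, 37 C exposure of reporter HepG2 cells (ARE-driven beta-lactamase, 2,000 cells/well) to compounds, FRET substrate was applied for 2 h at room temperature and fluorescence intensity recorded.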

[6] = qHTS assay for small molecule agonists of the antioxidant response element (ARE) signaling pathway - cell viability counter screen (AID 743203; calls by dose curve; note: nearly all actives have a fitted effect of over 55% in size)
Summary of the method: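 ATP content via CellTiter-Glo luminescence served as the viability measure. Cells: ARE-bla HepG2, 2,000 per well. Exposure: 16 hrs, 37C/5% CO2.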

[7] = qHTS assay for small molecule activators of the heat shock response signaling pathway (AID 743210; active = well fitted activation curve with a large enough effect in the signal ratio in the repeat runs, with a control signal flat, not every such curve was filed as active; the % refers to the signal ratio; note: series mostly up to about 63 µM)
Summary of the method: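 Heat shock element–beta-lactamase HeLa reporter cells; qHTS with compounds for 5 h at 37 C; detection by FRET substrate fluorescence after 2.5 h at RT.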

[8] = qHTS assay to identify small molecule agonists of the peroxisome proliferator-activated receptor delta (PPARd) signaling pathway - cell viability counter screen (AID 743211); note: nearly all actives have a fitted effect of over 55% in size
Summary of the method: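 HEK293H PPARd-bla, 3000 cells/well; 5 h preincubation 37C/5% CO2; cpd in DMSO, 17 h 37C; B/G FRET substrate 2 h RT; CellTiter-Glo 30 min RT, luminescence.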

[9] = qHTS assay to identify small molecule agonists of the farnesoid-X-receptor (FXR) signaling pathway - cell viability counter screen (AID 743218); note: nearly all actives have a fitted effect of over 45% in size
Summary of the method: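 Quantitative HTS counter screen measuring ATP-based viability via CellTiter-Glo luminescence in HEK 293T cells carrying a UAS-driven beta-lactamase reporter, after 16 h compound exposure at 37 C.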

[10] = qHTS assay to identify small molecule antagonists of the farnesoid-X-receptor (FXR) signaling pathway - cell viability counter screen (AID 743221; active = well fitted cell-killing curve with a large enough effect in the repeat runs, not every such curve was filed as active; note: nearly all actives have a fitted effect of over 50% in size)
Summary of the method: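 Luminescence from CellTiter-Glo measures cytotoxicity in GeneBLAzer FXR-UAS-bla HEK 293T cells. Cells were exposed to compounds with 50 uM chenodeoxycholic acid (final) for 16 h at 37 C, in wells also used for the reporter readout.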

[11] = molecular target: Vitamin D3 receptor (Homo sapiens) (UniProt P11473); assay: qHTS assay to identify small molecule agonists of the vitamin D receptor (VDR) signaling pathway (AID 743222; calls by dose curve)
Chain of Vitamin D3 receptor (Homo sapiens) (P11473 whole entry, looked up): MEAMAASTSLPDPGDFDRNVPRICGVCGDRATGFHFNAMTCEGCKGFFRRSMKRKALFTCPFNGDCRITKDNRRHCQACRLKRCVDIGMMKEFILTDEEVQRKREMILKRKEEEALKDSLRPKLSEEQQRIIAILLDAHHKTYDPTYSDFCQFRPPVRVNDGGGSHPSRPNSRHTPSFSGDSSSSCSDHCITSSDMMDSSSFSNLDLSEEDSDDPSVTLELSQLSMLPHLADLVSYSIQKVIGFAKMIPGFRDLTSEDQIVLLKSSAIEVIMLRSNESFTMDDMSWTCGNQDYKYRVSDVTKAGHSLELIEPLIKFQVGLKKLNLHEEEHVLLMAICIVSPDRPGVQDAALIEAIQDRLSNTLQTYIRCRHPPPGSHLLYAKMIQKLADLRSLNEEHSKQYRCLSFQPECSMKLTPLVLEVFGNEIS
Summary of the method: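 Tox21 cell reporter format: VDR-bla line, 16 h compound exposure in 5% CO2 at 37C, then fluorescence intensity after 2 h with LiveBLAzer B/G FRET substrate.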

[12] = molecular target: Vitamin D3 receptor (Homo sapiens) (UniProt P11473); assay: qHTS assay to identify small molecule antagonists of the vitamin D receptor (VDR) signaling pathway (AID 743223; active = well fitted inhibition curve with a large enough effect in the signal ratio in the repeat runs, not every such curve was filed as active; the % refers to the signal ratio)
Summary of the method: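 Antagonist mode uses 1alpha,25-dihydroxyvitamin D3 at 3 nM final as stimulus. VDR-bla cells receive compounds in DMSO, incubate 16 h at 37C, then a beta-lactamase FRET substrate for 2 h at room temperature before fluorescence measurement.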

[13] = molecular target: Peroxisome proliferator-activated receptor gamma (Homo sapiens) (UniProt P37231); assay: qHTS assay to identify small molecule agonists of the peroxisome proliferator-activated receptor gamma (PPARg) signaling pathway (AID 743094; active = well fitted activation curve with a large enough effect in the signal ratio in the repeat runs, not every such curve was filed as active; the % refers to the signal ratio)
Chain of Peroxisome proliferator-activated receptor gamma (Homo sapiens) (P37231 whole entry, looked up): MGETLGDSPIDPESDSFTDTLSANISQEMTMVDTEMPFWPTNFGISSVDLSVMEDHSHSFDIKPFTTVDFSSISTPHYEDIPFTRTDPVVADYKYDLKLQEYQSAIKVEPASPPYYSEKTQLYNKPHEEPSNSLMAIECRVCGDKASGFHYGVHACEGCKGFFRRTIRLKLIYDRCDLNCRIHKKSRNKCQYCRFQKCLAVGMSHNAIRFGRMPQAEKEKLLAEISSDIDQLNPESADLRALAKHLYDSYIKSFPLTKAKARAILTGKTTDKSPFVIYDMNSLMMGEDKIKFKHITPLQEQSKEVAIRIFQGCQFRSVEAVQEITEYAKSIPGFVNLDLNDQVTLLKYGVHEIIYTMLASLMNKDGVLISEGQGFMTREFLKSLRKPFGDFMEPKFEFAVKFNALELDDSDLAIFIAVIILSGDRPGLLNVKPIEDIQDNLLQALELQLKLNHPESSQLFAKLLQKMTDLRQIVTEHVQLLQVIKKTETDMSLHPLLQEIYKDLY
Summary of the method: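 Agonism was assessed in a beta-lactamase reporter system, HEK293H cells with a stably integrated UAS-bla construct under PPARg control; the 17 h treatment at 37C preceded a 1 h room-temperature FRET substrate read.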

[14] = qHTS assay for small molecule activators of the heat shock response signaling pathway - cell viability counter screen (AID 743209); note: nearly all actives have a fitted effect of over 50% in size
Summary of the method: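 Compounds dissolved in DMSO were added to overnight-plated HSE-bla HeLa cells and left 5 h at 37 C. Cell viability was quantified by luminescence using CellTiter-Glo.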

[15] = molecular target: Peroxisome proliferator-activated receptor delta (Homo sapiens) (UniProt Q03181); assay: qHTS assay to identify small molecule agonists of the peroxisome proliferator-activated receptor delta (PPARd) signaling pathway (AID 743212; calls by dose curve)
Chain of Peroxisome proliferator-activated receptor delta (Homo sapiens) (Q03181 whole entry, looked up): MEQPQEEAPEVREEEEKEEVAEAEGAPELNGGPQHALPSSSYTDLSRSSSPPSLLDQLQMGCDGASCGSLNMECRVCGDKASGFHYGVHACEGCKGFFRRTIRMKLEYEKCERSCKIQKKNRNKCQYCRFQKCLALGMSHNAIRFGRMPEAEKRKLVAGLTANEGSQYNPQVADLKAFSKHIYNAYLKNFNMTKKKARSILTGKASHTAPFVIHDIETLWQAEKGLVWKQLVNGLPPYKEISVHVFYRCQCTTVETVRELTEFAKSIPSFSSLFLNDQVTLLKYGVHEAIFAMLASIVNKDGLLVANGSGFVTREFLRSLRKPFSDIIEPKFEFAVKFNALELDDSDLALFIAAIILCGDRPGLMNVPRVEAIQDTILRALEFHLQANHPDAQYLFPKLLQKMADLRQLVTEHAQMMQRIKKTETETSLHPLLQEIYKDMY
Summary of the method: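 Beta-lactamase reporter read by fluorescence (LiveBLAzer B/G FRET, 2 h, room temperature). Test agents, in DMSO, incubated at 37 C with PPARd-bla HEK293H cells.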

[16] = molecular target: Peroxisome proliferator-activated receptor delta (Homo sapiens) (UniProt Q03181); assay: qHTS assay to identify small molecule antagonists of the peroxisome proliferator-activated receptor delta (PPARd) signaling pathway (AID 743215; active = well fitted inhibition curve with a large enough effect in the signal ratio in the repeat runs, not every such curve was filed as active; the % refers to the signal ratio;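 note: cells stimulated with agonist L165041 at 300 nM final during compound exposure; series mostly up to about 62 µM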)
Summary of the method: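 Here, a reporter line (HEK293H, beta-lactamase under a UAS) measures PPARd signaling. Compounds are tested against agonist L165041 at 300 nM final concentration over 17 h at 37 C, with fluorescence read after substrate.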

[17] = qHTS assay to identify small molecule antagonists of the peroxisome proliferator-activated receptor delta (PPARd) signaling pathway - cell viability counter screen (AID 743213); note: nearly all actives have a fitted effect of over 50% in size
Summary of the method: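 CellTiter-Glo was added to PPARd-bla HEK293H wells following 17 h compound treatment in the presence of 300 nM L165041. Luminescence was recorded after 30 min at room temperature.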

[18] = molecular target: Peroxisome proliferator-activated receptor gamma (Homo sapiens) (UniProt P37231); assay: qHTS assay to identify small molecule antagonists of the peroxisome proliferator-activated receptor gamma (PPARg) signaling pathway (AID 743191; calls by dose curve; note: series mostly up to about 63 µM; nearly all actives have a fitted effect of over 30% in size)
Summary of the method: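 GeneBLAzer PPARg UAS-bla HEK293H cells carrying a UAS-driven beta-lactamase reporter were plated at 3000 cells/well, preincubated 5 h at 37C, then given compound for 17 h at 37C; LiveBLAzer B/G FRET substrate was read after 1 h at room temperature.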

[19] = molecular target: Bile acid receptor (Homo sapiens) (UniProt Q96RI1); assay: qHTS assay to identify small molecule antagonists of the farnesoid-X-receptor (FXR) signaling pathway (AID 743217; active = well fitted inhibition curve with a large enough effect in the signal ratio in the repeat runs, not every such curve was filed as active; the % refers to the signal ratio)
Chain of Bile acid receptor (Homo sapiens) (Q96RI1 whole entry, looked up): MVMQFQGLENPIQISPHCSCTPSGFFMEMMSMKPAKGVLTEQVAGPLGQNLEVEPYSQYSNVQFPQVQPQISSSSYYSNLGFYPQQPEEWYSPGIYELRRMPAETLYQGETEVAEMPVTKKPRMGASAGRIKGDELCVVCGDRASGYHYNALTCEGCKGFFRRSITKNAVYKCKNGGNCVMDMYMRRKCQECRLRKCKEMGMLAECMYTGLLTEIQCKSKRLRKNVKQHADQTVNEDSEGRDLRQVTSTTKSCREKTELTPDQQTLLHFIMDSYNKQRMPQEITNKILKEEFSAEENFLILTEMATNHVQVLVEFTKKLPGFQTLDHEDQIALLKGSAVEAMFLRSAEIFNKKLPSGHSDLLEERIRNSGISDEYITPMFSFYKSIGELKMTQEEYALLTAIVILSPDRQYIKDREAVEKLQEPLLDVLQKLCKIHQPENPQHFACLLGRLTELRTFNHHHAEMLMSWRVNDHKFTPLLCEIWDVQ
Summary of the method: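 Test compounds are pin-transferred onto FXR-bla HEK 293T cells, then chenodeoxycholic acid is added at 50 uM final. After 16 h at 37 °C, LiveBLAzer B/G substrate is applied for 2 h at room temperature and fluorescence read.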

[20] = molecular target: Bile acid receptor (Homo sapiens) (UniProt Q96RI1); assay: qHTS assay to identify small molecule agonists of the farnesoid-X-receptor (FXR) signaling pathway (AID 743220; active = well fitted activation curve with a large enough effect in the signal ratio in the repeat runs, not every such curve was filed as active; the % refers to the signal ratio)
Summary of the method: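 FXR-UAS-bla HEK 293T cells carrying a UAS-driven beta-lactamase reporter were plated for 5 h at 37C/5% CO2, then exposed to DMSO-dissolved Tox21 10K compounds for 16 h at 37C. A LiveBLAzer B/G FRET substrate was loaded for 2 h at room temperature before fluorescence reading.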

Measured: Potency

O=S(=O)(O)NC1CCCCC1
not listed: [13] | [14] | [15] | [16] | [17] | [18] | [19] | [20]
inactive: all other assays above

NS(=O)(=O)c1cc(C(=O)O)c(NCc2ccco2)cc1Cl
not listed: [2] | [11] | [12] | [16] | [17] | [18] | [19] | [20]
inactive: all other assays above

CC1(C)[C@@H]2CC[C@@]1(C)C(=O)C2
not listed: [11] | [12] | [13] | [14] | [17] | [18] | [19] | [20]
inactive: all other assays above

C[C@]12C=CC(=O)C=C1CC[C@@H]1[C@@H]2[C@@H](O)C[C@@]2(C)[C@H]1CC[C@]2(O)C(=O)CO
not listed: [11] | [12] | [13] | [14] | [16] | [18] | [19] | [20]
inactive: all other assays above

O=C1NC(=O)c2ccccc21
not listed: [11] | [12] | [14] | [15] | [16]
inactive: all other assays above

Cc1ccccc1C(OCCN(C)C)c1ccccc1 (stereo not given)
not listed: [8] | [11] | [12] | [14] | [17]
inactive: all other assays above

O=C(O)CCCCC(=O)O
not listed: [7] | [11] | [16] | [18]
inactive: all other assays above

CNC[C@H](O)c1cccc(O)c1
inactive: [1] | [2] | [3] | [4] | [5] | [6] | [8] | [9] | [10] | [12]

O=C(c1ccccc1)c1ccccc1
not listed: [12] | [13] | [14] | [15] | [16] | [17] | [18]
inactive: all other assays above

CC(=O)NS(=O)(=O)c1ccc(N)cc1
not listed: [11] | [12] | [13] | [14] | [18] | [19] | [20]
inactive: all other assays above
